Assay results: PubChem BioAssay AID1347069 (National Center for Advancing Translational Sciences (NCATS), 2019)
Among all 44,000 compounds or so, fewer than 10 were called active. A selection follows. Unmarked numbers belong to inactive results. Calls follow the shape of the dose curve; as a rule, active = well fitted inhibition curve with a large enough effect; inconclusive = small, poorly fitted or top-dose-only effect; inactive = flat fitted curve, though single readings scatter.

target: Tumor susceptibility gene 101 protein (Homo sapiens) (UniProt Q99816); assay: qHTS Validation Assay for Inhibitors of HIV-1 Budding by Blocking the Interaction of PTAP/TSG101: Sytravon Library Screen; conditions: Fluorescence polarization, FITC-PTAP peptide/Tsg101, 20 min; series mostly up to 115 µM; activity change, negative = inhibition: at the top concentration; as to activity change, negative = inhibition: 0% is about no effect
Excerpt: Stages of the HIV-1 replication cycle, specifically virus assembly and release, provide underexploited targets for the development of novel antiviral inhibitors. The late stages of HIV-1 replication are mediated by the Gag precursor protein, Pr55Gag. Expression of Pr55Gag is both necessary and sufficient for the production of virus-like particles from Gag-expressing cells. The Gag protein hijacks key host proteins involved in endocytic machinery of the host cell to promote endosomal processing and viral budding. The budding process requires a direct interaction between a […] (PTAP) motif in the p6 domain of Gag and the cellular endosomal sorting protein known as Tsg101. In this way, the Gag PTAP motif promotes the host cells to recruit viral particles to the plasma membrane where the new viral particles are released, effectively turning the host cells into viral factories. A fluorescence polarization assay has been developed to quantitatively measure the PTAP-Tsg101 interaction which can be used to screen for inhibitors of this interaction. This assay was run against the NCGC Sytravon Library collection. NIH Molecular Libraries Probe Production Network [MLPCN] NIH Chemical Genomics Center [NCGC] Grant: R03 MH087464-01A1 PI Name: Dr. Eric Freed, NCI
Two uL of the Tsg101 binding domain in buffer (10 mM HEPES pH 7.5; 0.15 M NaCl, 0.01% Tween 20; 3 mM EDTA;0.1 mM TCEP) was dispensed into Greiner black MB 1536-well plates (final concentration 10 uM). Then, 23 nL of compounds or DMSO were delivered to each well using a pin tool. Finally, 2 uL of a FITC-labeled peptide containing the PTAP motif (1) in the same buffer was dispensed (50 nM final concentration) and the binding was allowed to proceed for 20 min. at r.t. Fluorescent polarization was determined using FITC excitation and polarized emission filters on a Perkin Elmer Envision. Assay cut-off (positive/negative criteria): Actives defined by CRC class, <25 µM; Efficacy <60% inhibition. The total fluorescent intensity from S and P channels will be used to flag fluorescent compounds.
Potency is read from the fitted curve at half-maximal effect.

Chain of Tumor susceptibility gene 101 protein (Homo sapiens) (Q99816 whole entry, looked up): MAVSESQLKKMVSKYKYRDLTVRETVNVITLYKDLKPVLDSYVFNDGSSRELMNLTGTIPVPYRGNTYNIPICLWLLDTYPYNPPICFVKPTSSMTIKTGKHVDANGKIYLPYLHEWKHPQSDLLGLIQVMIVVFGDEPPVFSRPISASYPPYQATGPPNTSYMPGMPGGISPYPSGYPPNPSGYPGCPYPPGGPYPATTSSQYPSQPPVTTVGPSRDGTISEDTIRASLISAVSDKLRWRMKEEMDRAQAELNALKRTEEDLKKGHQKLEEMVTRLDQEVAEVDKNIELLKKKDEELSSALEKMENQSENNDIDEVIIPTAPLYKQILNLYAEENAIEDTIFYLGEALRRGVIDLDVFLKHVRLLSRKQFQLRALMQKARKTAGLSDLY

Compound | activity change, negative = inhibition [%] | Potency
CC(C)(C)c1ccc(C(=O)Nc2ccc3c(c2)CCCN3C(=O)c2cccs2)cc1 | -7.67 | –
CC1CCc2noc(NC(=O)c3ccc([N+](=O)[O-])cc3)c2C1 (centres undefined) | 12.5 | –
COc1ccc(S(=O)(=O)c2c(Nc3cccc(Cl)c3)sc(C(=O)c3ccccc3)c2N)cc1 | 1.26 | –
COc1cccc(C(=O)Nc2ccc(-c3cc(C(F)(F)F)nn3-c3ccccc3)cc2)c1 | -5.37 | –
Cc1cc(Nc2cccc(C(F)(F)F)c2)nc2ccc(NC(=O)c3ccc(=O)[nH]c3)cc12 | 1.63 | –
O=C(NC1CC(=O)N(c2ccc(Cl)cc2)C1)C1CCCC1 (centres undefined) | 1.05 | –
O=C(OCc1cc(=O)n2nc(C3CC3)sc2n1)c1ccccc1Cl | 0.428 | –
CCc1ccc(CNC(=O)c2ccc(CS(=O)c3ccc(Br)cc3)o2)cc1 (centres undefined) | -1.78 | –
CCc1ccccc1N(C)C(=O)C1CCCN(c2ncnc3onc(-c4ccc(F)cc4)c23)C1 (centres undefined) | -3.7 | –
CCOC(=O)C(Cc1ccccc1)NC(=O)CCc1c(C)nc2c(c(C)nn2-c2ccc(C)c(C)c2)c1C (centres undefined) | -0.632 | –
COc1cc(C(=O)N2CCN(c3ccc(Nc4ccc(C)cc4)nn3)CC2)cc(OC)c1OC | -0.737 | –
CCOCCCNC(=O)c1c(NC(=O)Cc2coc3c(C)c(C)ccc23)sc2c1CCC2 | -5.83 | –
CSc1ccc(C2c3c(oc4ccccc4c3=O)C(=O)N2CCCN2CCOCC2)cc1 (centres undefined) | -5.71 | –
COC(=O)CN1C(=O)CSc2ccc(S(=O)(=O)Nc3cc(C)ccc3C)cc21 | 0.45 | –
CCc1nnc(SCc2nc(-c3cccc(C)c3)oc2C)c2cc3sc(C)cc3n12 | 0.355 | –
CCn1c(C)c(C)c2cc(C(=O)NCCc3cc(OC)ccc3OC)ccc21 | 0.404 | –
O=C(Nc1ccc2nc(SCC(=O)N3CCCc4ccccc43)sc2c1)c1ccc(F)cc1 | 7.03 | –
COc1ccc(NC(=O)Nc2cccc(-c3noc(C)n3)c2)cc1 | -0.369 | –
COc1cccc(C(=O)c2sc3nc(-c4ccccc4)cc(C(F)(F)F)c3c2N)c1 | – | 28.2 µM (active)
O=C(c1ccco1)n1nc(-c2ccc(Cl)cc2)nc1NCc1ccccc1 | -4.62 | –
CC(C)(C)c1ccc(C(=O)N2CCC(c3nc(-c4ccc(S(=O)(=O)N5CCCC5)cc4)no3)CC2)cc1 | -4.06 | –
O=C(COc1ccccc1F)Nc1ccc(C(=O)OCc2cc(=O)n3nc(C4CC4)sc3n2)cc1 | -2.26 | –
CCOC(=O)c1ccc(NC(=O)CCS(=O)(=O)c2ccc3c(c2)oc(=O)n3C)cc1 | 4.41 | –
CCc1nn(CC(=O)Nc2cc(C)cc(C)c2)c(=O)c2cc3sccc3n12 | 2.57 | –

Compound | activity change, negative = inhibition [%] | Potency
CCOc1ccc(NC(=O)Cn2c(=O)n(CCCC(=O)NCc3ccc4c(c3)OCO4)c(=O)c3ccccc32)cc1 | -2.28 | –
Cc1ccc(OCCSc2nc(-c3cccs3)nc3cc(=O)[nH]n23)cc1Cl | 0.193 | –
COc1ccc(CCNC(=O)CN2C(=O)COc3ccc(S(=O)(=O)N4CCCC4)cc32)cc1OC | -6.56 | –
COc1cccc(CNC(=O)c2ccc3c(Cl)c4c(nc3c2)CCCC4)c1 | 3.82 | –
CCOC(=O)c1c(NC(=O)c2ccc(S(=O)(=O)N(CC)CC)cc2)sc2c1CCCCC2 | -4.85 | –
Cc1ccccc1-c1nc2cc(NC(=O)c3cccc(OCCC(C)C)c3)ccc2o1 | 5.77 | –
CCOC(=O)c1[nH]c(C)c(CCC(=O)NCc2ccccc2C)c1C | 1.29 | –
COc1cccc(C(=O)NCC(=O)OCc2cc(=O)n3ccsc3n2)c1 | 1.45 | –
COc1ccc(OCc2ccc(-c3nc(C#N)c(N4CCN(c5ccccc5)CC4)o3)o2)cc1 | -0.55 | –
N#Cc1nc(/C=C/c2ccc(F)cc2)oc1NC1CCCCC1 | 0.943 | –
CCOC(=O)N1CCc2c(sc3c2c(=O)n(-c2ccc(CC)cc2)c(=O)n3C)C1 | 0.351 | –
COc1ccc(Cc2nc3ccc(C(=O)NCc4ccccc4C)cc3o2)cc1 | 0.514 | –
CCCCCCn1nnc2sc(-c3ccccc3)cc2c1=O | 1.81 | –
CSc1cccc(NC(=O)CN2C(=O)CCc3cc(S(=O)(=O)N4CCCCC4)ccc32)c1 | -4 | –
CCc1ccc(S(=O)(=O)Nc2cc3c(C(=O)OCc4ccccc4)c(C)oc3c3ccccc23)cc1 | 8.08 | –
Cc1ccc(C)c(N2CCN(S(=O)(=O)c3ccc4c(c3)C(C(C)C)C(=O)N4)CC2)c1 (centres undefined) | -7.65 | –
COc1cc(OC)c(NC(=O)c2cnc(N3CCCC3)nc2C)cc1Cl | -0.674 | –
O=C(CNS(=O)(=O)c1cccs1)N1CCN(c2ccccc2Cl)CC1 | 1.11 | –
COc1ccc(CCN2C(=O)c3oc4cc(C)cc(C)c4c(=O)c3C2c2ccccc2F)cc1OC (centres undefined) | -1.25 | –
CCCCNC(=O)c1cc(-c2ccc(Cl)c(Cl)c2)on1 | 0.656 | –
O=C(c1cc(-c2ccc(F)cc2)on1)N1CCN(c2ccc(F)cc2)CC1 | -0.644 | –
Cc1ccc(C(=O)Nc2ccc(C(=O)O)cc2)cc1S(=O)(=O)Nc1ccccc1 | -1.08 | –
CCCCCn1c(CCCNC(=O)c2ccccc2OC)nc2ccccc21 | -6.58 | –
O=C(NCCC1=CCCCC1)c1ccc2c(c1)N(Cc1ccccc1F)C(=O)c1ccccc1S2(=O)=O | -0.0457 | –

Compound | activity change, negative = inhibition [%] | Potency
Cc1ccc(OCC(=O)OCc2cc(=O)n3nc(C4CC4)sc3n2)cc1 | -7.51 | –
Cc1ccc(Cl)cc1N1CCN(C(=O)c2cccn3c(=O)c4cc(Cl)ccc4nc23)CC1 | 1.96 | –
O=C(CSc1nc2ccccc2nc1Cc1ccccc1)N1CCCCC1 | -0.453 | –
COc1cccc(CNC(=O)CCc2nc(-c3ccc(C)cc3)no2)c1 | 0.0869 | –
Cn1c(=O)c2c(ncn2CC(=O)Nc2cccc(C(F)(F)F)c2)n(C)c1=O | -3.44 | –
Cc1ccc(S(=O)(=O)c2nc(-c3cccs3)oc2N2CCCCC2)cc1 | -7.31 | –
CC1CCCN(Cc2c(O)ccc3c(=O)c(Oc4ccc(C(C)(C)C)cc4)c(C(F)(F)F)oc23)C1 (centres undefined) | -0.105 | –
COc1ccc(-c2nc3sc(CCNS(=O)(=O)c4ccc(F)c(C)c4)c(C)n3n2)cc1 | -2.15 | –
COc1cc(CN(C(=O)c2ccccc2Br)c2ccccn2)cc(OC)c1OC | 1.54 | –
Cc1c(Cl)cccc1-c1ccc(CNCCCSc2nnnn2C)o1 | 0.191 | –
CCSc1ncc(Cl)c(C(=O)Nc2c(C(=O)c3ccccc3)oc3ccccc23)n1 | 0.154 | –
CCc1cc2c(cc3c(=O)n(CC(=O)N4CCN(c5cc(Cl)ccc5C)CC4)ncn32)s1 | -5.09 | –
COc1ccc(CNC(=O)CS(=O)Cc2nc(-c3cccc(C)c3)oc2C)cc1 (centres undefined) | 0.25 | –
COc1ccc(-n2ccnc(NCCc3ccc(Cl)cc3)c2=O)cc1OC | -3.87 | –
CC(=O)c1ccc(NC(=O)CSc2c(C(C)C)cnc3c2c(=O)n(C)c(=O)n3C)cc1 | -0.533 | –
COc1ccc2c(c1)Cc1sc(NC(=O)c3ccccc3Br)nc1-2 | -15.5 | –
Cc1cc(C)c2oc(C(=O)Nc3c(C(=O)Nc4ccccc4)oc4ccccc34)cc(=O)c2c1 | -3.4 | –
CCN1CCN(C(c2ccc(C)cc2)c2c(O)cc(C)n(Cc3ccco3)c2=O)CC1 (centres undefined) | -3.55 | –
CCc1cccc(C)c1NS(=O)(=O)c1ccc(-c2cc(C)no2)s1 | 0.67 | –
Cc1ccc(C2c3[nH]c4ccccc4c3CCN2C(=O)c2cccc(C)c2)cc1 (centres undefined) | 0.206 | –
CCOC(=O)c1ccc(NC(=O)C2CCN(S(=O)(=O)c3ccc4c(c3)CCCC(=O)N4)CC2)cc1 | -0.0606 | –
Cc1cn(C)c(CC(=O)NCc2ccccc2)c1C(=O)O | -6.7 | –
O=C(COCc1cc(-c2ccc3c(c2)OCO3)on1)N1CCN(c2cccc(Cl)c2)CC1 | 1.37 | –
COc1ccc(CNC(=O)c2cc3c(=O)[nH]c4ccccc4c3s2)cc1 | -0.283 | –

Compound | activity change, negative = inhibition [%] | Potency
CC(=O)Nc1ccc(NC(=O)C2CCCN(S(=O)(=O)c3ccc4c(c3)CCCC(=O)N4)C2)cc1 (centres undefined) | -4.99 | –
CCOC(=O)C1CCC(CN(Cc2ccc(OC)cc2)S(=O)(=O)c2ccc(F)c(C(=O)Nc3cc(C)ccc3C)c2)CC1 (centres undefined) | -0.621 | –
CCOc1ccc(C2C(=O)N(C3CCCCC3)CC(=O)N2CCC2=CCCCC2)cc1OC (centres undefined) | -8.4 | –
Cc1csc2nc(COC(=O)c3ccccc3NC(=O)c3ccccc3Cl)cc(=O)n12 | -4.86 | –
CSc1ccc(CCNC(=O)c2ccc3c(c2)nc2n3CCOC2)cc1 | 1.68 | –
CCOc1ccccc1C(=O)Nc1ccc2c(c1)N(C)C(=O)c1ccccc1S2 | -5.55 | –
O=C(CN1C(=O)COc2ccc(S(=O)(=O)N3CCCCCC3)cc21)N1CCN(c2cccc(C(F)(F)F)c2)CC1 | -1.98 | –
COc1ccccc1-c1ccnc2[nH]n(-c3ccccc3)c(=O)c12 | -10.8 | –
Cc1cccc(-c2nc(SCC(=O)Nc3cc(C)on3)c3c(=O)n(C)c(=O)n(C)c3n2)c1 | -8.93 | –
Cc1ccc2c(c1)c1c(c(=O)n(-c3ccccc3)c(=O)n1CC(=O)c1ccc(Cl)cc1)n2C | 0.738 | –
CSc1nn(Cc2cccc(C)c2)c(N)c1S(=O)(=O)c1ccccc1 | 5.53 | –
COc1ccc(-c2cc(-c3ccccc3)nc3c2COc2ccc(Cl)cc2-3)cc1 | -2.13 | –
COc1ccc(NC(=O)c2sc3nc[nH]c(=O)c3c2C)cc1 | 2.47 | –
COc1ccccc1CNc1nccn(-c2ccc(F)cc2)c1=O | 1.54 | –
Cc1ccccc1-n1c(=O)c2ccccc2n(Cc2ccc(F)cc2)c1=O | -2.61 | –
CCCN1C(=O)C(O)(CC(=O)c2ccc(CC)cc2)c2cc(Br)ccc21 (centres undefined) | -0.282 | –
Cc1ccc(-n2nc(C)c3c(C)cc(=O)n(CC(=O)Nc4ccc(C(C)C)cc4)c32)cc1 | -0.986 | –
Cc1ccc(NC2=C(c3ccc(C(F)(F)F)cc3)C(=O)c3ccccc32)cc1F | -2.86 | –
COc1ccc(NC(=O)CN2CCCN(Cc3ccccc3)S2(=O)=O)cc1 | 4.58 | –
O=C(c1cccc(Br)c1)N1CCN(Cc2cc(=O)n3nc(-c4ccccc4)sc3n2)CC1 | -0.0587 | –
O=C(Nc1ccc2oc(-c3ccc(O)c(Br)c3)nc2c1)c1cc2ccccc2o1 | -4.46 | –
COc1ccccc1N1CCN(C(=O)C2CCN(S(=O)(=O)c3c(C)noc3/C=C/c3ccc(C)cc3)CC2)CC1 | 0.416 | –
